GPR151 activ – activators of human GPR151 | PathHunter beta-arrestin GPR151 cells, luminescence | activation, % at 11.2 µM | Q8TDV0 | 650,000 tested, 1% active | AID 1508602; in the data active = activation above about 4.9%;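 also: 0% = median of compound wells and 100% = cells with positive control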
Target sequence (Q8TDV0 whole entry, looked up): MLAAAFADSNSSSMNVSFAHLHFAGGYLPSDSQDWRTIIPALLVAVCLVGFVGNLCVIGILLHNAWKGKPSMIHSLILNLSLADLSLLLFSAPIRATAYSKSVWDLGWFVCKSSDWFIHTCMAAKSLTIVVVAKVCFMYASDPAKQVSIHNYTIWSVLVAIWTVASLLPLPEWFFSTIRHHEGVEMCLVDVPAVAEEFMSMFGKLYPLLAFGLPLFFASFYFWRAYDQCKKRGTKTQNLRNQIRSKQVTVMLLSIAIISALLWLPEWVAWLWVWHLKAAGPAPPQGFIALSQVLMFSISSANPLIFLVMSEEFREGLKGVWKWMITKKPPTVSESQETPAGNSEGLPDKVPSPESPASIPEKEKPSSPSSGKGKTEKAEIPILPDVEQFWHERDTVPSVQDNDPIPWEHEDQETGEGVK
TEAD-YAP block – TEAD-YAP interaction inhibition; 640,000 tested, 1.4% active; inhibition, % at 9.12 µM; AID 1259422; HEK-TIYL cells, TEAD-Gal4/YAP UAS-luciferase luminescence; in the data active = inhibition above about 32%;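 also: 0% = median of test compound wells and 100% = reference inhibitor wells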
FBW7 act – human FBW7 E3 ligase activation, primary screen; Q969H0; AlphaScreen FBW7–phospho-cyclin E peptide binding, activator screen; normalized activity (activation), % at 26.1 µM; 650,000 tested, 0.13% active; AID 1259310; in the data active = normalized activity above about 1.9%;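 also: purified mutant Fbw7 with reduced substrate affinity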
MITF primary – inhibitors of human MITF; AlphaScreen MITF homodimerization, bead proximity signal; inhibition, % at 2.6 µM; 650,000 tested, 0.91% active; AID 1259374; in the data active = inhibition above about 50%;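 also: 0% = vehicle wells with protein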
The depositor's hits bear a star; . = not tested or not shown. A selection: hits, their analogues and other compounds. The true share with any hit is near 3.5%.

SMILES	GPR151 activ	TEAD-YAP block	FBW7 act	MITF primary
COC(=O)c1cccc2c1NC(C(=O)O)C1CC=CC21 (configuration not stated)	0.5	5.5	-0.2	76.1*
Cc1nn(C(C)C(=O)NCc2ccco2)c(=O)c2cc3sccc3n12 (configuration not stated)	-0.4	-9.1	0.2	14.0
O=C(O)C1C2CC=CC2c2cc(Br)cc3c2N1CC1CC=CC31 (configuration not stated)	-1.4	0.0	5.5*	-5.0
O=C(/C=C/c1ccc(Cl)cc1)Nc1ccc2[nH]c(=O)[nH]c2c1	0.4	3.4	-0.1	-1.9
Cc1cnc(Nc2ccc3ncccc3c2)nc1Nc1ccc2c(c1)OCO2	0.5	44.3*	1.1	13.6
CNC(=O)c1ccc(Nc2cc(Nc3ccccc3C(=O)NC)c(C(F)(F)F)cn2)nc1	-0.8	88.1*	0.3	12.7
COc1ccc(-c2nc3ccc(C(=O)NCc4cccc(C(F)(F)F)c4)cc3s2)cn1	0.9	-26.3	0.0	5.4
C=CCN1/C(=C/c2cc[n+](C)cc2)Sc2ccccc21	0.7	87.5*	-0.1	14.2
CNS(=O)(=O)c1ccccc1Nc1cc(Nc2cc(-c3cncnc3)nc(C)n2)ncc1C(F)(F)F	2.3	67.7*	-0.2	3.3
O=[N+]([O-])c1ccccc1CN1CCCCCC1	0.8	6.4	-0.2	39.0
c1ccc(Nc2nc(NCc3nc4ccccc4[nH]3)c3ncn(-c4ccccc4)c3n2)cc1	0.6	34.0*	0.3	14.7
Cc1ccnc(NC(=O)c2cc3ccccc3o2)c1	-8.3	55.8*	0.5	3.5
COc1ccc(-c2nccc(Nc3cc(OC)c(OC)c(OC)c3)n2)cc1	1.7	60.4*	-0.2	-0.5
COc1ccc(OC)c(C2NC(=O)c3[nH]nc(-c4ccc(C)cc4)c32)c1 (configuration not stated)	1.5	61.8*	0.1	7.8
CC(C)(C)c1ccccc1NC(=O)CCl	-1.4	4.9	0.1	5.4
COc1ccc(NC(=O)c2scc3c2CCCC3)cc1	-6.0	40.3*	-0.1	-10.2
Cc1nnc(SCC(=O)N2CCC(c3noc4ccc(F)cc34)CC2)s1	0.8	36.6*	-0.2	-1.9
COC(=O)c1c(C)oc2ccc(NS(=O)(=O)c3cc(C)ccc3C)cc12	1.3	30.8	-0.1	-4.1
Cc1ccc(-n2c(SCc3cccc(C)c3)nc3[nH]ncc3c2=O)cc1	0.1	4.2	0.6	18.9
O=[N+]([O-])c1ccc(/C=C/c2nc3ccc([N+](=O)[O-])cc3[nH]2)cc1	1.8	3.8	0.0	2.3
Cc1cc2c(cc1S(=O)(=O)C(C)CC(=O)NCc1ccc(Cl)cc1)OCC(=O)N2 (configuration not stated)	-0.7	3.4	-0.1	-6.5
Cc1cc(C)n(-c2cc(N/N=C/c3ccc(O)cc3O)ncn2)n1	2.2	85.0*	-0.3	17.8
Cc1cnc(Nc2cnccn2)nc1NCc1cccc(C(F)(F)F)c1	1.8	46.4*	-0.1	7.5
COCCCNC(=O)c1ccc2c(c1)nc(C)n2-c1cc(C)ccc1OC	1.2	55.6*	0.1	-12.1
COc1ccc(CN2CCN(Cc3cccc(OC)c3O)CC2CCO)c(C)c1C (configuration not stated)	3.4	-0.2	-0.1	4.2
SMILES	GPR151 activ	TEAD-YAP block	FBW7 act	MITF primary
CC(c1ccco1)N(C)Cc1ccc(C(N)=O)c(=O)[nH]1 (configuration not stated)	0.2	2.7	0.1	-1.6
Cc1cccn2c(=O)c3cc(C(=O)NCC4CCCO4)c(=N)n(CCOCCO)c3nc12 (configuration not stated)	-1.3	7.3	0.0	14.4
CCOC(=O)c1oc2ccccc2c1NC(=O)C1CCN(S(=O)(=O)c2ccc(C)cc2)CC1	-1.8	35.4*	0.7	16.4
OCc1ccc(-c2ncn(-c3ccc(Nc4nccc(-c5cc(F)cc(N6CCOCC6)c5)n4)cc3)n2)nc1	0.2	82.5*	-0.1	-0.8
O=C(Nc1ccnn1C1CCN(Cc2ccc3c(c2)OCCO3)CC1)C1CC1	0.2	2.0	0.2	8.0
Cc1cc(O)cc(O)c1/C=N\NC(=O)C1COc2cc3ccccc3cc2O1 (configuration not stated)	-1.1	16.0	-0.1	-20.9
COc1ccc(-n2ncc3c(N4CCCCCC4)ncnc32)cc1	-5.0	96.8*	0.1	-6.7
CCOc1ccc(NS(=O)(=O)c2ccc(CN3C(=O)c4cccnc4C3=O)cc2)cc1	0.6	-2.5	-0.1	5.2
OCCN(CCO)CC(O)COc1c(F)cc(Br)cc1F (configuration not stated)	-0.2	-3.4	0.0	-3.7
N[C@H](Cc1cccc(F)c1)c1nc2ncc(-c3ccncc3)cc2[nH]1	0.0	48.2*	-0.8	10.6
Fc1cnc(N/N=C/c2cccs2)nc1N1CCOCC1	-4.2	44.7*	0.1	7.8
O=c1c(Cl)c(Cl)cnn1C12CC3CC(CC(C3)C1)C2	0.1	78.4*	0.1	4.3
COc1ccc(-c2ccc3c(N)c(C(=O)NCc4ccco4)sc3n2)cc1	-1.1	33.1*	-0.2	-3.1
Nc1ccc(-c2nc3ccc(C(=O)O)cc3[nH]2)cc1	-8.2	36.1*	-0.2	-6.3
COc1ccc(OC)c(C2C(C#N)=C(N)Oc3c2ccc2ccccc32)c1 (configuration not stated)	-1.7	51.0*	0.2	5.4
Cc1cc(C)c(C#N)c(SCc2nc3cc([N+](=O)[O-])c([N+](=O)[O-])cc3[nH]2)n1	0.2	86.0*	0.1	4.8
C[n+]1ccccc1/C=C1\Sc2ccccc2N1CCO	0.4	13.4	-0.2	5.7
COc1ccc(/C=N/NC(=O)c2ccccc2O)cc1O	2.4	-20.0	-0.1	-6.6
CC(C)N(CCNc1ncnc2nc(Nc3ccccc3)[nH]c12)C(C)C	-2.2	-7.4	-0.2	4.7
Cc1ccccc1C(=O)Nc1sc2c(c1C(=O)NCc1cccnc1)CCCCC2	0.3	-9.1	0.3	16.1
Cn1nc(CC(=O)NCC2COc3ccccc3O2)c2ccccc2c1=O (configuration not stated)	0.0	36.0*	0.1	10.6
O=C(NCc1ccccc1)C1CCN(c2ccc(Nc3ccc(-n4ccnc4)cc3)nn2)CC1	-1.9	2.0	-0.1	10.6
COc1ccccc1CNC(=O)c1cccnc1SCc1cccc(Br)c1	1.7	-1.3	-0.1	9.3
NC(=S)/N=C1\CCN(c2cccc(C(F)(F)F)c2)N1	-0.8	35.4*	-0.1	-3.8
CC(=O)c1ccc(NC(=O)c2cnn3ccccc23)cc1	-5.4	91.5*	-0.1	3.2
SMILES	GPR151 activ	TEAD-YAP block	FBW7 act	MITF primary
CCS(=O)(=O)Nc1cccc(N2CCC(NCC3CCCO3)CC2)c1 (configuration not stated)	-1.0	3.3	0.0	-17.4
COc1cc(Nc2nc(Nc3ccc(C(F)(F)F)cc3)nc3c2ncn3-c2ccsc2)cc(OC)c1OC	0.5	7.4	-0.1	16.8
COc1ccc(N2CCN(C(=O)c3ccc(CS(=O)c4ccccc4)o3)CC2)cc1 (configuration not stated)	0.2	45.8*	-0.2	8.5
O=C(NCCc1ccccn1)C1CC12CCN(C(=O)C1(c3ccccc3)CCCCC1)CC2 (configuration not stated)	0.9	13.0	0.1	-5.8
Cc1c(N)cccc1-c1nc2ccccc2o1	-2.8	57.0*	0.1	-3.2
CCCc1ccc(-c2ccc(C(=O)Oc3ccc(OC)cc3)cc2)nc1	0.6	3.7	0.2	4.5
c1ccc(-n2cnc3c(NCc4nc5ccccc5[nH]4)nc(-c4csc5ccccc45)nc32)cc1	-1.0	-10.4	6.9*	-3.0
C=CCn1c(=NC(=O)c2cccc(N3C(=O)CCC3=O)c2)sc2cc(F)ccc21	0.0	3.8	-0.1	9.7
COc1ccc(/C(C)=N/Nc2nncc3ccccc23)cc1	-1.0	33.0*	-0.2	-6.2

Bioassay records as filed in PubChem.
